The values that follow come from PubChem BioAssay (NCI).

Some test systems named below: SR leukemia; RPMI-8226 leukemia; OVCAR-8 ovarian; OVCAR-5 ovarian; OVCAR-4 ovarian; SK-OV-3 ovarian; IGROV1 ovarian; OVCAR-3 ovarian; HS 578T breast; NCI/ADR-RES ovarian.
Holding throughout (assay): NCI-60 one-dose screen, 48 h (100 = growth as untreated, 0 = no growth, -100 = all killed)
Settings in all cases: 10 µM unless noted

This is part of a sample that, as a whole, favours compounds with a hit. Of some 83,000 tested, about 20% had one in any assay.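 Values shown are percent growth following 48 h exposure of cells in 96-well plates to a single concentration of compound; below 10 was considered active.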 Values without a mark were called inactive. The source made the active and inactive calls.

On to `CCn1cc(C(=O)O)c(=O)c2cc(F)c(N3CCN(CC(=O)Nc4ccc(S(=O)(=O)Nc5nccc(C)n5)cc4)C(C)C3)c(F)c21` (stereo not given), for which the growth in the experiment with SR leukemia was 103%; in the experiment with RPMI-8226 leukemia, 109%; with OVCAR-8 ovarian it was 105%; in the experiment on OVCAR-5 ovarian it was 98.5%; in the experiment with OVCAR-4 ovarian it was 104%; in the experiment on SK-OV-3 ovarian, 113%. In addition, the growth was 99.7% in the experiment with IGROV1 ovarian, 113% in the experiment on OVCAR-3 ovarian, 99.6% in the experiment on HS 578T breast and 107% with NCI/ADR-RES ovarian.
As for `CC/C(=C(/c1ccc(Cl)cc1)c1ccc(OCCN(C)C)cc1)c1ccc(Cl)cc1`, the growth in the experiment on SR leukemia was -6.88% (active); with RPMI-8226 leukemia, 32.8%; in the experiment on OVCAR-8 ovarian, 75.1%; in the experiment with OVCAR-5 ovarian, 83.9%; in the experiment with OVCAR-4 ovarian, 78%; with SK-OV-3 ovarian, 90%. Besides, the growth with IGROV1 ovarian was 72.5%; in the experiment with OVCAR-3 ovarian, 65%; with HS 578T breast, 75.1%; in the experiment with NCI/ADR-RES ovarian, 74.8%.
In the case of `NS(=O)(=O)c1ccc(N=Nc2c(O)n(Cc3ccccc3)c3ccc(Cl)cc23)cc1`, the growth is 60.2% with SR leukemia; 90.7% with RPMI-8226 leukemia; 65.1% in the experiment on OVCAR-8 ovarian; 86.8% in the experiment on OVCAR-5 ovarian; 28.7% with OVCAR-4 ovarian; 74.3% with SK-OV-3 ovarian. The growth was 84% in the experiment on IGROV1 ovarian, 89.4% in the experiment on OVCAR-3 ovarian, 44.8% in the experiment on HS 578T breast and 82.5% with NCI/ADR-RES ovarian.
With `Nc1ncnc2c1N=C(c1ccc(Br)cc1)CC(c1cccc(Nc3ccnc4cc(C(F)(F)F)ccc34)c1)N2` (stereo not given), the growth in the experiment with SR leukemia was 22.1%; with RPMI-8226 leukemia it was 12.7%; in the experiment on OVCAR-8 ovarian, 69.9%; in the experiment on OVCAR-5 ovarian, 88.7%; with OVCAR-4 ovarian, 76.8%; with SK-OV-3 ovarian it was 45.7%. Further, the growth in the experiment on IGROV1 ovarian was 65.7%; with OVCAR-3 ovarian it was 83.9%; in the experiment with HS 578T breast, 65%; in the experiment on NCI/ADR-RES ovarian, 66.9%.
Regarding `N#Cc1c(-c2ccc(Cl)cc2)c(C#N)c2c(C#N)c(N)nn2c1N`, the growth in the experiment on SR leukemia was 69.5%; in the experiment on RPMI-8226 leukemia, 73.9%; with OVCAR-8 ovarian it was 88%; in the experiment on OVCAR-5 ovarian, 86.9%; with OVCAR-4 ovarian, 82.4%; in the experiment with SK-OV-3 ovarian, 70.5%. Further, the growth with IGROV1 ovarian was 74.1%; with OVCAR-3 ovarian it was 93.8%; in the experiment with HS 578T breast it was 79.4%; in the experiment on NCI/ADR-RES ovarian it was 96.3%.
Regarding `Cc1ccc(C2=Nc3c(N)ncnc3NC(c3cccc(Nc4ccnc5cc(C(F)(F)F)ccc45)c3)C2)cc1` (stereo not given), the growth with SR leukemia is -19.3% (active); in the experiment with RPMI-8226 leukemia, -26.6% (active); in the experiment on OVCAR-8 ovarian, 48.5%; in the experiment with OVCAR-5 ovarian it was 75.2%; with OVCAR-4 ovarian, 45.6%; in the experiment with SK-OV-3 ovarian it was 46.7%. The growth is 44.7% in the experiment with IGROV1 ovarian, 39.2% with OVCAR-3 ovarian, 43.3% in the experiment on HS 578T breast and 17.4% with NCI/ADR-RES ovarian.
With `S=c1sc2c(Cl)nc(-c3cccnc3)nc2n1-c1ccccc1`, the growth in the experiment on SR leukemia is -27.2% (active); in the experiment with RPMI-8226 leukemia it was -3.47% (active); in the experiment on OVCAR-8 ovarian it was 18%; in the experiment on OVCAR-5 ovarian, 125%; in the experiment with OVCAR-4 ovarian, 70.6%; in the experiment on SK-OV-3 ovarian it was 87.9%. For the same compound, the growth with IGROV1 ovarian is -60.2% (active); with OVCAR-3 ovarian, 52.2%; with HS 578T breast it was 55.9%; in the experiment on NCI/ADR-RES ovarian it was 60.2%.
As to `CCOC(=O)c1cc2c(n1C)-c1nc(NC(C)=O)sc1CCC2`, the growth was 72.6% in the experiment with SR leukemia; 79% with RPMI-8226 leukemia; 71.2% in the experiment on OVCAR-8 ovarian; 117% in the experiment on OVCAR-5 ovarian; 80.4% in the experiment on OVCAR-4 ovarian; 76.1% in the experiment with SK-OV-3 ovarian. The growth is 69.2% in the experiment on IGROV1 ovarian, 85.7% in the experiment with OVCAR-3 ovarian, 60.5% in the experiment with HS 578T breast and 85.1% with NCI/ADR-RES ovarian.
As for `Nc1nc(-c2ccc(Cl)cc2)nc2c1sc(=S)n2-c1ccccc1`, the growth in the experiment with SR leukemia was -17.8% (active); in the experiment with RPMI-8226 leukemia, 45.5%; in the experiment with OVCAR-8 ovarian, 32.4%; with OVCAR-5 ovarian it was 62.6%; in the experiment on OVCAR-4 ovarian, -20.1% (active); in the experiment on SK-OV-3 ovarian, 23.4%. Besides, the growth in the experiment with IGROV1 ovarian is 44.9%; with OVCAR-3 ovarian it was 40.2%; in the experiment with HS 578T breast, 19.9%; with NCI/ADR-RES ovarian, 43.8%.
In the case of `N#Cc1c(-c2ccccc2)[nH]c2ncc(-c3ccccc3)n2c1=O`, the growth was 89.8% in the experiment on SR leukemia; 106% in the experiment with RPMI-8226 leukemia; 95.6% in the experiment on OVCAR-8 ovarian; 109% in the experiment on OVCAR-5 ovarian; 96.2% in the experiment on OVCAR-4 ovarian; 76.6% in the experiment with SK-OV-3 ovarian. Besides, the growth in the experiment on IGROV1 ovarian was 50.7%; with OVCAR-3 ovarian it was 86%; in the experiment on HS 578T breast it was 88.6%; in the experiment with NCI/ADR-RES ovarian, 91.2%.
For `N=C(N)c1ccc(-c2ccc(-c3ccccc3)o2)cc1`, the growth with SR leukemia is -29.3% (active); with RPMI-8226 leukemia it was -36.7% (active); in the experiment on OVCAR-8 ovarian it was -59.3% (active); in the experiment with OVCAR-5 ovarian, -10.9% (active); in the experiment on OVCAR-4 ovarian, -4.49% (active); in the experiment on SK-OV-3 ovarian, -18.3% (active). The growth was -25.7% (active) in the experiment on IGROV1 ovarian, -38.4% (active) in the experiment with OVCAR-3 ovarian, -18.1% (active) in the experiment with HS 578T breast and -5.17% (active) with NCI/ADR-RES ovarian.
Turning to `COC1/C=C/OC2(C)Oc3c(C)c(O)c4c(O)c(c(/C=N/Nc5ccc([N+](=O)[O-])cc5[N+](=O)[O-])c(O)c4c3C2=O)NC(=O)C(C)=C/C=C/C(C)C(O)C(C)C(O)C(C)C(OC(C)=O)C1C` (stereo not given), the growth in the experiment with SR leukemia was 7.02% (active); with RPMI-8226 leukemia, 7.67% (active); in the experiment on OVCAR-8 ovarian, 27.3%; in the experiment on OVCAR-5 ovarian, 48.3%; with OVCAR-4 ovarian, 35%; with SK-OV-3 ovarian, 112%. In addition, the growth is 28.5% in the experiment on IGROV1 ovarian, -42.1% (active) in the experiment with OVCAR-3 ovarian, 20% in the experiment with HS 578T breast and 76.7% in the experiment with NCI/ADR-RES ovarian.
`CC(C)Cn1cnc2c(=O)[nH]c(N)nc21`: the growth in the experiment on SR leukemia was 90.3%; in the experiment on RPMI-8226 leukemia it was 104%; with OVCAR-8 ovarian it was 97%; in the experiment with OVCAR-5 ovarian it was 110%; with OVCAR-4 ovarian, 103%; in the experiment with SK-OV-3 ovarian, 78%. In addition, the growth was 104% in the experiment with IGROV1 ovarian, 109% in the experiment with OVCAR-3 ovarian, 106% with HS 578T breast and 105% in the experiment on NCI/ADR-RES ovarian.
